Source: PubChem BioAssay AID485270 (The Scripps Research Institute Molecular Screening Center, 2010)
Among all 330,000 compounds or so, about 5,800 (1.8%) were called active. Rule as the data show it: active = inhibition mostly above about 38% (no sharp cut-off); inactive = mostly below about 40%. The list comes from a sample in which actives are over-represented; it also holds similar structures and randomly drawn compounds.

Target: Orexin/Hypocretin receptor type 1 (Homo sapiens) (UniProt O43613)
Sequence (O43613 whole entry, looked up): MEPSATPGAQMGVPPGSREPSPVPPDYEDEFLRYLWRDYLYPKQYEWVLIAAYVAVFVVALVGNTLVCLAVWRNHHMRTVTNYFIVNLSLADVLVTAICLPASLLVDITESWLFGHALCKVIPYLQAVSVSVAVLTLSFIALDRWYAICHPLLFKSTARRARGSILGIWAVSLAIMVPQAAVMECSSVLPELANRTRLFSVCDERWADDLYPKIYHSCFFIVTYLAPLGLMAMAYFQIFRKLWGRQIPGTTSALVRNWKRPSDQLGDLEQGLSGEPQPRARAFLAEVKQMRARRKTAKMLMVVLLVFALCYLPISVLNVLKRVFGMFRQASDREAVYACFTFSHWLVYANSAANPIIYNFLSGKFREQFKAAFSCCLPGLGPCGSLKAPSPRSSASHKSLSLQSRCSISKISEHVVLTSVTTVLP
Experiment: blocks the human orexin 1 receptor (AID 485270);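 also: 0% = agonist challenge alone and 100% = reference antagonist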
Conditions: OX1R-expressing cells, FRET antagonist read-out; at 6.6 µM; active compounds read high

inhibition, inactive:
NC(=O)Nc1ccc(C(=O)OCC(=O)NC2CCCc3ccccc32)cc1 (stereo not drawn) 19.8%
CC(=O)c1cccc(NC(=O)C2CCCN(S(=O)(=O)c3cccc4nonc34)C2)c1 (stereo not drawn) 24.2%
CCC(=O)N(Cc1cc2cc(OC)ccc2[nH]c1=O)c1ccccc1C 4.09%
Cc1cc(NC(=O)COC(=O)/C=C/c2ccc(C)o2)no1 1.38%
c1coc(CNc2ncnc3ccccc23)c1 37.9%
C=C1c2cccc(OC)c2O[C@H](C(=O)OCC)[C@@H]1CCCCCC 1.8%
O=C(NNC(=O)c1ccc(Cl)nc1)c1ccc(Br)cc1 8.95%
Cc1cccc(NC(=O)c2ccc3c(=O)n(CC4CCCO4)c(=S)[nH]c3c2)c1 (stereo not drawn) 17.1%
COc1ccc(/C=N/NC(=O)c2ccc3c(c2)OCCO3)c(OC)c1 22.9%
Cc1ccc(NC(=O)Cn2cnc3c(OCc4ccccc4)ncnc32)cc1C 6.27%
O=C(C1CCCO1)N1CCC(c2nc3ccccc3[nH]2)CC1 (stereo not drawn) -1.4%
C=CCSc1nnc(NC(=O)c2ccc(NC(C)=O)cc2)s1 5.19%
O=C(COC(=O)c1ccc(F)cc1)NCC1COc2ccccc2O1 (stereo not drawn) 6.76%
COC(=O)[C@]1(Cc2ccccc2)N[C@H](CN(C)S(=O)(=O)c2ccc(F)cc2)[C@@H]2C(=O)N(Cc3ccccc3)C(=O)[C@@H]21 15.4%
CC1CCCCC1NCC(=O)Nc1ccccc1C(=O)Nc1ccccc1 (stereo not drawn) 7.92%
O=C(CSc1nnc(-c2c[nH]c3ccccc23)o1)c1ccccc1 29.7%
CC(C)COc1ccc(C(=O)NNC(=O)CCC(=O)c2cccs2)cc1 2.01%
CC[C@@H]1CCCCc2ccccc2[C@@H](C(=O)C[C@H](O)CC(C)=O)OC1=O 5.92%
CCCCNC(=O)C(C)N(CCN(C)C)C(=O)CCCCCN1C(=O)NC(c2ccc(Cl)cc2)C(C(=O)OCc2ccccc2)=C1C (stereo not drawn) 7.69%
CC(C)(C)n1ncc2c(=O)n(Cc3c(Cl)cccc3Br)cnc21 11.1%
Cc1ccc(/C=C/C(=O)Nc2ccc([N+](=O)[O-])c(NC(=O)/C=C/c3ccc(C)o3)c2)o1 13.2%
C=CC(COCc1ccccc1)N(CC(=O)OC)S(=O)(=O)c1cc(Br)ccc1OC (stereo not drawn) 20.4%
COC(=O)CSc1snnc1-c1ccc(Cl)c(Cl)c1 33.7%
O=C(NCc1ccccc1)c1onc(CSc2ccncc2)c1C(=O)NCc1ccccc1 16.4%
COc1ccc(-c2nc3cnccn3c2NC2CCCCC2)cc1-c1cccc(Cl)c1 14.3%
Cc1cccc(-c2nc3ccc(C(=O)NCCN4CCN(C)CC4)cc3nc2-c2cccc(C)c2)c1 17.7%
O=[N+]([O-])c1cccc2ncccc12 22.2%
O=C(CN1C(=O)S/C(=C\c2ccccc2F)C1=O)NCCCn1ccnc1 20.4%
CC(=O)Nc1ccc(S(=O)(=O)NCCC(=O)N2CCN(c3ccccc3Cl)CC2)cc1 13.1%
CCc1ccc(C2C(C#N)=C(N)Oc3n[nH]c(CC(=O)OC)c32)cc1 (stereo not drawn) 1.71%
CCOC(=O)C1=C(C)N(C[C@@H]2CC[C@@H](Cc3ccc(-c4ccccc4)cc3)O2)C(=O)NC1c1ccc([N+](=O)[O-])cc1 (stereo partly drawn) 5.68%
CC(C)N(C(=O)[C@H]1C[C@H](CC(=O)NC(C)(C)C)C(=O)N2CCc3c([nH]c4ccc(Cl)cc34)[C@]12C)C(C)C 8.54%
CNC[C@@H]1Oc2c(NS(C)(=O)=O)cccc2C(=O)N([C@@H](C)CO)C[C@H]1C -1.47%
Cc1c(C(=O)Nc2cccc(S(=O)(=O)N3CCOCC3)c2)oc2ccccc12 24.2%
CC[C@]1(C(=O)OC)[C@H]2C(=O)N(Cc3ccccc3)C(=O)[C@H]2[C@H]2CN=C(SCc3ccc(C#N)cc3)N21 4.34%
COc1ccc(CNc2nc(NCc3ccc(OC)cc3)c3ncn(C4CCCC4)c3n2)cc1 15.3%
COc1ccccc1/C=C1\SC(=O)N(CCC(=O)N(C)C2CCS(=O)(=O)C2)C1=O (stereo not drawn) 16.6%
CC(O)CNCCOc1cccc(Oc2ccccc2)c1 (stereo not drawn) 3.22%
COc1cc(-c2nnc(NC(=O)C3=COCCO3)o2)cc(OC)c1OC 4.19%
CC(=O)NC(=S)Nc1ccc(NC(=S)NC(=O)c2ccc([N+](=O)[O-])cc2)cc1 8.98%
C#CCOCCOCCOCCNc1nc(N2CCN(C(=O)C([C@@H](C)O)n3cc([C@@H](N)CCCCN)nn3)CC2)nc(N2CCN(C(=O)[C@H](CCCCN)n3cc(CN)nn3)CC2)n1 (stereo partly drawn) 6.34%
O=[N+]([O-])c1ccccc1Nc1ccc(O)cc1 50.7%
CC(C)(C)OC(=O)C[C@@H]1C/C=C\C[C@@H](CC(=O)NCCO)C(=O)N[C@H](Cc2c[nH]c3ccccc23)COC1=O 3.99%
O=C(Cc1ccccc1)n1nc(-c2ccccc2)nc1NCc1ccco1 16.1%
COc1ccc(-c2noc(CCCC(=O)NC3CCCC3)n2)cc1OC 14.1%
Cc1cc2nc3c(=O)n(Cc4ccccc4)c(=O)[nH]c3nc2cc1N 14.8%
CN(C)/N=C/c1cc(Cl)cc([N+](=O)[O-])c1O 46.4%
Cc1nn(-c2ccccc2)c(Cl)c1/C=N/NC(=O)c1nn(C)cc1[N+](=O)[O-] 41.5%
O=C(N[C@H]1C/C=C\C(c2cccc(F)c2)N(Cc2ccccc2)C(=O)C1)OCC1c2ccccc2-c2ccccc21 (stereo partly drawn) 5.38%
Cc1noc(C)c1NC(=O)Nc1cccc2c1O[C@H](CN(C)S(=O)(=O)c1c(C)noc1C)[C@@H](C)CN([C@H](C)CO)C2=O -0.11%
COCCNc1nc(-c2ccccc2)nc2c1oc1ccccc12 19.4%
COC(=O)c1cccc(NC(=O)c2cccc(N3C(=O)CCC3=O)c2)c1 4.2%
N/C(=N\OC(=O)c1ccc([N+](=O)[O-])cc1)c1ccccn1 53.4%
CC(C)N(C(=O)[C@H]1C[C@H](CC(=O)NCCC2=CCCCC2)C(=O)N2CCc3c([nH]c4cc(CCC(=O)N(C)C)ccc34)[C@]12C)C(C)C 10.8%
COC(=O)c1sccc1NC(=O)COc1ccc(Cl)cc1 19.5%
CCCC(=O)Nc1ccc2c(c1)nc(CCNC(=O)c1ccco1)n2C 7.62%
C/C=C/c1ccc(OCC(=O)NNC(=O)CN(C)S(=O)(=O)c2ccc(C)cc2)c(OC)c1 0.57%
COc1ccc(CNC(=O)COC(=O)C(CCSC)N2C(=O)c3ccccc3C2=O)cc1 (stereo not drawn) 9.55%
Cc1ccccc1-c1ccc(Nc2ccc(C(=O)N3CCOCC3)cc2)nn1 20.7%
COc1ccc(-c2c(C#Cc3ccsc3)c3cc(-c4ccc(CN5CCOCC5)cc4)ccc3n2C)cc1 8.67%
Cc1ccc(/C=N/NC(=O)c2cc3ccccc3cc2O)o1 22.1%
CC1Cc2cc(/C(O)=C3\C(=O)C(=O)N(CCN4CCOCC4)C3c3ccccc3F)ccc2O1 (stereo not drawn) 6.48%
CC(=O)N1CCN(C(=O)c2cccc(S(=O)(=O)Nc3ccc(C)cc3)c2)CC1 -3.44%
COc1ccc(C(=O)NC2CC(C)(C)Cc3c2cnn3-c2ccccc2)c(OC)c1 (stereo not drawn) 34.6%
CCCc1cc(=O)[nH]c(SCC(=O)Nc2ccc(C(=O)Nc3ccccc3OC)cc2)n1 14.2%
CCCCOc1ccc(C(=O)NCC(=O)OCC(=O)c2c(N)n(C)c(=O)n(C)c2=O)cc1 4.34%
Cc1ccc(C(=O)OCC(=O)N2CCCCCC2)cc1S(=O)(=O)N1CCOCC1 24.3%

inhibition, active:
O=C(Nc1nccs1)C1CCCN1S(=O)(=O)c1cccc2cccnc12 (stereo not drawn) 47.1%
COCCNC(=O)Nc1ccc2nc(-c3ccco3)c(-c3ccco3)nc2c1 113%
Cc1cccc(NC(=O)C2CCCN2S(=O)(=O)c2ccc(F)cc2)c1C (stereo not drawn) 50%
Nc1nc(-c2sc3nc4c(cc3c2N)CCCC4)nc(N2CCOCC2)n1 95.8%
Oc1ccc(N=Cc2c(O)ccc3ccccc23)cc1 54.4%
CCCOc1ccc(Cc2c(Cl)nc(SC)nc2NC)cc1 48.2%
Cc1cccn2c(=O)c3cc(C#N)c(=NC(=O)c4cccnc4)n(CC4CCCO4)c3nc12 (stereo not drawn) 123%
Cc1cc(C)nc(N/N=C/c2ccc([N+](=O)[O-])o2)n1 60.5%
O=C(Nc1ccc(Cl)c(Cl)c1)N1CC=C(c2ccccc2)CC1 56.1%
O=[N+]([O-])c1ncc(Br)cc1Nc1ccccc1 54.1%
C=CCSc1nnc2c(n1)-c1cccc3cccc-2c13 56.6%
CCOC(=O)CSc1nnc(-c2ccc([N+](=O)[O-])cc2)o1 58.6%
COc1cc(Cl)ccc1OCc1cc(C(=O)N(C)CCc2c(C)n[nH]c2C)no1 71.9%
O=[n+]1c2c(n([O-])c3cc(Br)ccc31)CCC2 66%
O=C(CCS(=O)(=O)c1cccc2nsnc12)N1CCN(c2ccccc2F)CC1 73%
COCC(=O)N=Nc1c(O)[nH]c2ccccc12 68.8%
